Hit rate of the full screen: of about 2,400 compounds, about 1,800 (75%) were called active. So high a share suggests a set chosen from earlier hits. Not all results are given here. A number with no mark means an inactive call. Cut-off read from the data, not from the text of the source: active = inhibition above about 22%; inactive = the rest.
Test: nonselective antagonists in TAAR1 counter-screen cells, counter-screen for hTAAR1 antagonist project, cell-based, fluorescence, calcium (AID 651780);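 note: CHO-Ga16 host cells stimulated with ATP at an EC80 level; 0% = agonist EC80 plus vehicle and 100% = vehicle without agonist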
Settings: counterscreen cell line, antagonist mode, at 3 µM, stronger effect = higher value

| SMILES | inhibition |
| --- | --- |
| COc1ccc(CCNC2=C(Cl)C(=O)N(Cc3ccccc3)C2=O)cc1OC | 31.3% (active) |
| O=c1[nH]c(CSc2ncc(-c3ccc(F)cc3)n2Cc2ccco2)nc2ccccc12 | 29.8% (active) |
| CCN1CCc2c(C#N)c(NCc3ccccc3)nc(NCCO)c2C1 | 5.04% |
| COc1ccc(C(=O)Oc2ccc(-c3nnco3)cc2)cc1S(=O)(=O)N1CCOCC1 | 25.1% (active) |
| CCNS(=O)(=O)c1ccc(CCC(=O)N2CCN(c3cc(Cl)ccc3C)CC2)cc1 | 37.1% (active) |
| CN(c1ccccc1)S(=O)(=O)c1cc(C(=O)Nc2nc3ccccc3[nH]2)ccc1Cl | 39.7% (active) |
| O=C(COC(=O)c1ccccc1SCC(=O)N1CCCC1)Nc1ccccc1OC(F)F | 27.2% (active) |
| Cn1c2ccccc2c(=O)c2c(=O)n(Cc3ccco3)c(COc3ccccc3)nc21 | 21.8% (active) |
| Cc1nn(-c2ccccc2)c(C)c1NC(=O)COC(=O)c1cc(Cl)ccc1O | 32.8% (active) |
| O=C(NCc1ccc2c(c1)OCO2)c1c(-c2ccsc2)sc2ccccc12 | 21.1% |
| O=C(CCc1ccccc1)Nc1cccc(-c2nnc(-c3ccco3)o2)c1 | 25.8% (active) |
| Cn1c(C(=O)NCCc2ccsc2)cc2c(=O)n(C)c3ccccc3c21 | 27.8% (active) |
| COc1ccc(C2=NOC(Cn3nc(C(=O)NCc4ccc5c(c4)OCO5)cc3-c3ccccc3)C2)cc1 (centres undefined) | 34.1% (active) |
| C[C@@H]1CN([C@@H](C)CO)S(=O)(=O)c2ccc(C#Cc3cccc(F)c3)cc2O[C@H]1CN(C)S(=O)(=O)c1cn(C)cn1 | 38.3% (active) |
| C=CCC[C@@H](Cc1ccc(F)cc1)C(=O)O[C@H](CNC(=O)[C@H](CC=C)CC(=O)N(CCO)Cc1ccccc1)c1ccccc1 | 39.2% (active) |
| COc1ccc(C(=O)Nc2ccccc2C(=O)N/N=C/c2ccc(O)c(OC)c2)cc1 | 38.3% (active) |
| O=S1(=O)c2c(cccc2N2CCCCC2)O[C@H](COCc2ccccc2)CN1C1CC1 | 32.5% (active) |
| Cc1ccc(NC(=O)c2ccc(CSc3ncnc4nc[nH]c34)cc2)c(C)c1 | 17.2% |
| C[C@H](O)[C@@H]1C(=O)N2CCc3c([nH]c4c(-c5ccc6c(c5)OCO6)cccc34)[C@@H]2C[C@@H]1N(C)C(=O)c1ccco1 | 35.2% (active) |
| COc1ccc(NC(=O)c2cc(-c3ccc(C)o3)nc3ccccc23)cc1 | 36.1% (active) |
| O=C(NCCN1CCOCC1)c1ccc(/C=C2\Sc3ccccc3N(Cc3ccc(F)cc3)C2=O)cc1 | 35.2% (active) |
| Cc1ccccc1NC(=O)Cc1nc(COC(=O)C(C)(C)Oc2ccc(Cl)cc2)cs1 | 33.4% (active) |
| O=C1c2ccccc2C(=O)N1CCC#Cc1ccc2cc(C3(O)CCCCC3)oc(=O)c2c1 | 44% (active) |
| O=C(Oc1ccc(-c2nnco2)cc1)c1ccc(F)c(S(=O)(=O)N2CCOCC2)c1 | 32.8% (active) |
| Clc1ccc(Nc2ncnc3c2nnn3Cc2ccccc2)cc1 | 9.4% |
| COC(=O)Cc1nnn2c1[C@H](C)[C@H](c1ccccc1[N+](=O)[O-])OCC2 | 5.35% |
| O=C(NCCN1C(=O)S/C(=C\c2cccnc2)C1=O)c1ccc(S(=O)(=O)N2CCCC2)cc1 | 13% |
| COc1ccc(OC)c2[nH]c(=O)c(CCNC(=O)C(=O)c3c[nH]c4ccccc34)cc12 | 26.8% (active) |
| Cc1nc(N2CCN(c3ccccn3)CC2)c2c(C)c(C(=O)Nc3ccc(F)cc3)sc2n1 | 36.4% (active) |

From PubChem BioAssay AID651780 (The Scripps Research Institute Molecular Screening Center, 2012)
